# From PubChem BioAssay
# “And” between values parts separate entries of the source, which are not always exact repeats. Equal values may be shown once. The source made the active and inactive calls. Unless noted, how the calls were made is not given here.
# How the values were obtained:
# [1] = P. berghei load reduction in hepatocytes – cell-based, HepG2, luciferase luminescence, HepG2 viability, primary screen (AID 624349; in the data active means parasite load remaining mostly below about 12%, no sharp cut-off; inactive means mostly above about 10%;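 further: 100% = mean of DMSO negative control wells on the same plate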); conditions: P. berghei liver stage in HepG2, luciferase luminescence, concentration not given here; parasite load remaining: stronger effect = lower value; viability: measured here: HepG2 viability without parasites
# [2] = signal quenchers or enhancers, Cy5 substrate/SSB – biochemical, NIH Clinical Collection, E. coli SSB, artefact control for HCV NS3 helicase inhibitor project (AID 743268); conditions: Cy5-oligo bound E. coli SSB, fluorescence interference
# [3] = system: Hepatitis C virus NS3 helicase; assay: blockers of NS3h binding to DNA – biochemical, fluorescence polarization, NIH Clinical Collection, primary screen (AID 743270); conditions: NS3 helicase binding to Cy5-dT15 DNA, stronger effect = higher value, concentration not given here
# [4] = biological target: Single-stranded DNA-binding protein (Escherichia coli (strain K12)) (UniProt P0AGE0); assay: SSB-ssDNA binding inhibitors – biochemical, fluorescence polarization, NIH Clinical Collection, counter-screen for HCV NS3 helicase inhibitor project (AID 743271; in the data active means inhibition above about 28%); conditions: E. coli SSB-DNA binding, stronger effect = higher value, concentration not given here
# [5] = compounds distorting NS3 helicase fluorescence signal – biochemical, NIH Clinical Collection, artefact control for HCV NS3 helicase inhibitor project (AID 743272); conditions: fluorescence interference counterscreen, HCV NS3 helicase assay; stronger effect = lower value;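 further: HCV NS3 helicase with a Cy5 labelled single stranded DNA probe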
# [6] = system: Neuropilin-2 / VEGF-C interaction (human); assay: small molecules blocking Neuropilin-2/VEGF-C interaction – biochemical, microplate binding format, z-score (AID 743281); conditions: microplate NRP2/VEGF-C binding assay; stronger effect = lower value
# [7] = Wnt pathway potentiators raising nuclear beta-catenin – imaging, WNT3A-conditioned medium, mouse C2C12, NPC library, primary screen (AID 1117326; in the data active means nuclear beta-catenin stimulation mostly above about 4.2%, no sharp cut-off; inactive means mostly below about 10%); conditions: stronger effect = higher value
# [8] = system: Hepatitis C virus NS3 helicase; assay: blockers of NS3h binding to ssDNA – biochemical, fluorescence polarization, LOPAC1280 library, primary screen (AID 687035; in the data active means inhibition above about 37%); conditions: Purified HCV NS3 helicase, Cy5-dT15 ssDNA binding fluorescence polarization; stronger effect = higher value; concentration not given here
# [9] = compounds altering Cy5-DNA-NS3h complex signal – biochemical, LOPAC1280, artefact control for HCV NS3 helicase inhibitor project (AID 687037); conditions: Cy5-DNA-NS3h complex fluorescence interference counterscreen
Compound,parasite load remaining [1],viability [1],fluorescence ratio [2],inhibition [3],inhibition [4],fluorescence ratio [5],z-score [6],nuclear beta-catenin stimulation ([7]; at 10 µM),"nuclear beta-catenin stimulation ([7]; stimulation, at 2 µM) [%]",inhibition [8],fluorescence ratio (interference) [9],outcome [6]
COCc1c(C(C)C)nc(C(C)C)c(/C=C/[C@@H](O)C[C@@H](O)CC(=O)O)c1-c1ccc(F)cc1,149% (inactive) and 309% (inactive),53.2% and 109%,1.03 (inactive),-4.36% (inactive),-2.41% (inactive),0.99 (inactive),-0.18 (inactive),18.8% (active),44.8,–,–,–
Clc1ccc2c(c1)CCc1cccnc1C2=C1CCNCC1,48.1% (inactive) and 27.5% (inactive) and 15.2% (inactive),92% and 56.9% and 74%,1 (inactive),-2.84% (inactive),-3.54% (inactive),1 (inactive),1.87 (inactive),0.3% (inactive),-0.9,–,–,–
CCCCCN(C)CCC(O)(P(=O)(O)O)P(=O)(O)O,28% (inactive),76.5%,–,–,–,–,–,-3% (inactive),0.2,–,–,–
Cc1cnc(C(=O)O)c[n+]1[O-],22.9% (inactive),79.5%,–,–,–,–,–,2.4% (inactive),1.1,–,–,–
CCN1CCCC1CNC(=O)c1cc(S(=O)(=O)CC)c(N)cc1OC (stereo not drawn),79.8% (inactive),68.8%,1.05 (inactive),0.4% (inactive),-4.72% (inactive),1.01 (inactive),-0.283 (inactive),-0.8% (inactive),-0.8,-3% (inactive),0.9 (inactive),–
CCCc1cc(C(N)=S)ccn1,145% (inactive) and 18.2% (inactive),83.8% and 63%,–,–,–,–,–,0.2% (inactive),2,–,–,–
Clc1ccc2nsnc2c1NC1=NCCN1,61.3% (inactive) and 52.1% (inactive),95.4% and 240%,1.05 (inactive),-5% (inactive),-2.76% (inactive),0.99 (inactive),–,0.6% (inactive),-0.6,-3% (inactive),1 (inactive),–
COc1cc2c(cc1OC)C(=O)C(CC1CCN(Cc3ccccc3)CC1)C2 (stereo not drawn),49.6% (inactive) and 67.4% (inactive),93.5% and 63.1%,1.07 (inactive),1.98% (inactive),1.44% (inactive),1.04 (inactive),0.0126 (inactive),-1% (inactive),-0.2,–,–,–
Cc1ccsc1C(=CCCN1CCC[C@@H](C(=O)O)C1)c1sccc1C,111% (inactive),71.9%,0.99 (inactive),-2.77% (inactive),3.75% (inactive),0.96 (inactive),1.77 (inactive),1.8% (inactive),0.9,–,–,–
CCOc1cc(N)c(Cl)cc1C(=O)NCC1CN(Cc2ccc(F)cc2)CCO1 (stereo not drawn),29.6% (inactive),70.5%,0.99 (inactive),1.19% (inactive),4.52% (inactive),0.95 (inactive),0.948 (inactive),2.5% (inactive),1.9,–,–,–
COC(=O)C1=C(C)NC(C)=C(C(=O)O[C@@H]2CCCN(Cc3ccccc3)C2)[C@@H]1c1cccc([N+](=O)[O-])c1,10.8% (inactive),55.9%,0.96 (inactive),3.56% (inactive),5.29% (inactive),0.94 (inactive),1.67 (inactive),8.2% (inactive),5.8,–,–,–
CC(=O)Nc1ccc(CC(=O)O)cc1,119% (inactive),78.7%,1.02 (inactive),0.4% (inactive),-2.41% (inactive),0.93 (inactive),-0.00496 (inactive),-0.2% (inactive),0.4,–,–,–
Cn1c(NCCN(CCO)CCCc2ccc([N+](=O)[O-])cc2)cc(=O)n(C)c1=O,109% (inactive) and 18.9% (inactive),77.5% and 73.5%,0.99 (inactive),0.4% (inactive),1.44% (inactive),0.97 (inactive),0.0586 (inactive),0.1% (inactive),0.3,–,–,–
CN(C/C=C/C#CC(C)(C)C)Cc1cccc2ccccc12,40.7% (inactive) and 65.8% (inactive) and 43.2% (inactive),99.2% and 68.9% and 104%,1.06 (inactive),1.19% (inactive),4.52% (inactive),1 (inactive),0.0743 (inactive),5.3% (inactive),2.6,–,–,–
CN1[C@@H]2CC[C@H]1CC(OC(=O)c1c[nH]c3ccccc13)C2 (stereo partly drawn),118% (inactive) and 21.9% (inactive),102% and 67.5%,1.02 (inactive),-3.56% (inactive),-3.95% (inactive),0.9 (inactive),-0.714 (inactive),1.1% (inactive),1.6,–,–,–
CCOC(=O)OC(C)OC1=C(C(=O)Nc2ccccn2)N(C)S(=O)(=O)c2ccccc21 (stereo not drawn),75.6% (inactive) and 16.2% (inactive),78.8% and 73%,0.97 (inactive),-2.84% (inactive),-0.39% (inactive),0.96 (inactive),-0.884 (inactive),0.7% (inactive),-0.8,–,–,–
CN1CCN(C2=Nc3cc(F)ccc3Cc3ccccc32)CC1,91.4% (inactive) and 40.9% (inactive),62.6% and 67%,0.91 (inactive),-1.97% (inactive),1.97% (inactive),0.9 (inactive),-0.511 (inactive),-1.1% (inactive),-3,–,–,–
CCCN1CCCC[C@H]1C(=O)Nc1c(C)cccc1C,68.8% (inactive),69.6%,0.98 (inactive),-5.46% (inactive),-2.76% (inactive),0.92 (inactive),0.543 (inactive),0.3% (inactive),-1.3,–,–,–
CC(C)(C)C(O)/C=C/c1ccc2c(c1)OCO2 (stereo not drawn),76% (inactive),68%,0.94 (inactive),-4.59% (inactive),-2.76% (inactive),0.88 (inactive),-0.389 (inactive),0% (inactive),1.5,–,–,–
O=C1Nc2ccc(Cl)cc2[C@@](C#CC2CC2)(C(F)(F)F)O1,46.6% (inactive) and 8.97% (inactive),69% and 64.5%,0.99 (inactive),5.15% (inactive),6.06% (inactive),0.99 (inactive),0.939 (inactive),-0.8% (inactive),3.6,–,–,–
CNS(=O)(=O)Cc1ccc2[nH]cc(CCN(C)C)c2c1,108% (inactive) and 29.1% (inactive),93.1% and 65.5%,1.05 (inactive),5.94% (inactive),6.06% (inactive),1.03 (inactive),0.0332 (inactive),0.9% (inactive),0.4,–,–,–
CC(C)[C@H](N)C(=O)OCCOCn1cnc2c(=O)[nH]c(N)nc21,172% (inactive) and 103% (inactive) and 32.5% (inactive),88% and 76.1% and 74%,1.06 (inactive),-4.36% (inactive),-4.72% (inactive),1.03 (inactive),–,0.1% (inactive),2.1,–,–,inactive
CCCc1nc(C)c2c(=O)[nH]c(-c3cc(S(=O)(=O)N4CCN(CC)CC4)ccc3OCC)nn12,37.6% (inactive) and 31.5% (inactive) and 37.1% (inactive),202% and 68.7% and 126%,0.94 (inactive),-13.3% (inactive),-1.97% (inactive),0.93 (inactive),–,0.1% (inactive),-1,–,–,inactive
Nc1c2c(nc3c1CCC3)CCCC2,74.2% (inactive),68.8%,0.99 (inactive),2.77% (inactive),1.44% (inactive),0.9 (inactive),-0.236 (inactive),0.3% (inactive),0.3,–,–,–
NC1CCN(c2nc3c(cc2F)c(=O)c(C(=O)O)cn3-c2ccc(F)cc2F)C1 (stereo not drawn),96.2% (inactive) and 26.3% (inactive),82.6% and 76%,0.97 (inactive),-5.15% (inactive),9.91% (inactive),0.98 (inactive),-1.29 (inactive),1% (inactive),0.1,–,–,–
CCN1CC(CCN2CCOCC2)C(c2ccccc2)(c2ccccc2)C1=O (stereo not drawn),66% (inactive),70.6%,0.9 (inactive),-8.95% (inactive),5.91% (inactive),0.88 (inactive),-0.0578 (inactive),-1.3% (inactive),-3.1,–,–,–
CCN(CC)CC1CCCCN1CC(=O)N1c2ccccc2C(=O)Nc2cccnc21 (stereo not drawn),84.2% (inactive),71.2%,1.04 (inactive),-2.77% (inactive),-2.41% (inactive),1.04 (inactive),-0.131 (inactive),6.3% (inactive),1.6,–,–,–
CN1CCN(c2c(F)cc3c(=O)c(C(=O)O)cn4c3c2SCC4)CC1,99.2% (inactive) and 24.3% (inactive),91.2% and 66%,1.04 (inactive),-4.36% (inactive),-3.18% (inactive),0.99 (inactive),–,1.2% (inactive),-0.2,–,–,inactive
CN(C)CC/C=C1/c2ccccc2COc2ccc(CC(=O)O)cc21,66.3% (inactive) and 36.6% (inactive),81.2% and 101%,0.96 (inactive),-6.33% (inactive),-3.54% (inactive),0.94 (inactive),-0.65 (inactive),-0.9% (inactive),0.1,–,–,–
Cn1nnc2c(C(N)=O)ncn2c1=O,106% (inactive) and 19.4% (inactive),79.6% and 80.5%,1.03 (inactive),-5.94% (inactive),-0.87% (inactive),0.9 (inactive),-0.72 (inactive),-1.7% (inactive),0,–,–,–
